# CCT modulator: changes cytosolic chaperonin activity. purified chaperonin ATPase assay, HTRF ADP detection, 30 min. activity change, % (test concentration not listed), hits read low. 360,000 compounds, 0.3% hits. AID 651819; in the data active means activity change below about -30%
#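 We incubate TRiC, 40 or 20 nM final, with library compounds at 76 uM and 10 uM ATP for 30 min at 37 °C. ADP formed is detected with Transcreener HTRF reagents after 30 min at room temperature.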
# GLS inh: blocks human kidney-isoform glutaminase activity; O94925; Potency, µM (series often up to 45.5 µM), most hits filed as inhibitors; GLS enzymatic activity, qHTS titration; 410,000 compounds, 0.21% hits; AID 624170
#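 Assay buffer: 45 mM KH2PO4 pH 8.2, 0.02% Tween-20. hKGA acts on L-glutamine (1 mM solution added); product glutamate is reported by an oxidase/peroxidase Amplex Red coupling, with fluorescence taken at baseline and 30 min.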
# PI4K2A inh: PI4K2A (human) kinase inhibition. Q9BTU6. purified PI4K2A, ADP-Glo luminescence, 1 h; active compounds read low. 420,000 compounds, 0.13% hits. AID 1346378. activity change, negative = inhibition, % at 76.9 µM; in the data active means activity change below about -50%; inconclusive means mostly about -30% to -49%
# Target sequence (Q9BTU6 whole entry, looked up): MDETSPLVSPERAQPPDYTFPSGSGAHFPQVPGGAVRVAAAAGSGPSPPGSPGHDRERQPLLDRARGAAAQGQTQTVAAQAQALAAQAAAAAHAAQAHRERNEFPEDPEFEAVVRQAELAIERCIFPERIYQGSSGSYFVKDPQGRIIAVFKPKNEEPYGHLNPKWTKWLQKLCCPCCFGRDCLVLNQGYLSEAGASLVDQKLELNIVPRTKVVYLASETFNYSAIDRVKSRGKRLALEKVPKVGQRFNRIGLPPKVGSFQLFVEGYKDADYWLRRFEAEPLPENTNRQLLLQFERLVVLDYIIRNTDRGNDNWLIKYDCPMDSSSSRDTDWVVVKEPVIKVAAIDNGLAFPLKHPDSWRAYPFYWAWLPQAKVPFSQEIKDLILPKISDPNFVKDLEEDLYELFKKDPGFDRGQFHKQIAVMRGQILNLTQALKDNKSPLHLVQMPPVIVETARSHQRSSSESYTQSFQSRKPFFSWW
#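 ADP-Glo luminescence measured ADP generated by PI4K2A enzyme (4 ug/mL before mixing) with 1.2 mM PI substrate (pre-mix) and 300 microM ATP (pre-mix). Tris pH7.5 buffer with MgCl2, Triton X-100; 1 h reaction at ambient temperature.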
# PINK1 modulator: PINK1 expression modulation; PINK1 immunofluorescence, high-content cytometry, 24 h; Potency, µM (highest dose often 76.6 µM), most hits filed as activators; 410,000 compounds, 0.2% hits; active means well fitted activation curve with a large enough effect; inconclusive means small, poorly fitted or top-dose-only effect; cell line not stated here; further: nearly all actives have a fitted effect of over 65% in size
#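 Compound titrations (5 concentrations, 24 h) on a stable cell line; DMSO and CCCP controls. Endpoint: fixed-cell PINK1 immunofluorescence with mitochondrial, cell and nuclear markers, scanned by microplate cytometer.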
# PGK inhibitor: T. brucei PGK inhibition. P07378. PGK/GAPDH coupled, Kinase-Glo luminescence, 60 min. Potency, µM (highest dose often 57.5 µM), usual class: inhibitors. 380,000 compounds, 0.043% hits. AID 602233; further: nearly all actives have a fitted effect of over 60% in size
#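 Luminescent ATP detection (Kinase-Glo Plus) follows a 60-minute room-temperature incubation, with wells lacking PGK as controls. Buffer: 100 mM TEA (pH 7.6), 5 mM MgCl2, 0.01% Tween-20. Coupling enzyme GAPDH (100 nM final) supplies unstable 1,3-BPG in-well.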
# Hits are given with their value; n = inactive; u = inconclusive; x = no result shown; ! = not confirmed by another sample; [ ] = another dose, or the depositor's remark. An excerpt weighted towards active compounds, which were near 0.78% of everything screened. Unless noted, the call rests on the fitted dose curve; in most records, active means well fitted curve in the direction sought with a large enough effect; inconclusive means small, poorly fitted or top-dose-only effect, or another doubt; inactive means no such curve, though single readings can be large; an effect the other way counts as inactive or inconclusive.
SMILES,CCT modulator,GLS inh,PI4K2A inh,PINK1 modulator,PGK inhibitor
CC1=NN(c2ccc(Cl)c(C(=O)O)c2)C(=O)C1,n,12.6µM,n,n,n
CCc1ccc(-c2nc3c(=O)n(C)c(=O)nc-3n(CC)n2)cc1,x,x,x,n,x
Nc1c(N2CCCC2)cc(Cl)c2nonc12,n,n,-66,n,n
CC1=NN(c2cccc(Cl)c2)C(=O)C1,n,n,-59.8,n,n
COc1ccc(-n2c(NC(=O)c3ccco3)c(C#N)c3nc4ccccc4nc32)cc1,-60,n,n,n,u
O=S(=O)(Nc1cc(Cl)ccc1-n1cncn1)c1cc(Br)ccc1Br,n,n,n,16µM,n
CN(C)c1ccc(C(=S)N2CCN(c3ccc([N+](=O)[O-])cc3)CC2)cc1,n,n,n,n,n
O=C1N/C(=C\c2ccc(O)cc2)C(=O)c2ccccc21,n,n,-50,n,n
Nc1ccc(-c2nc3cc(N)ccc3s2)cc1,-42,n,n,n,n
CCc1noc(C)c1C(=O)N1CCOc2ccc(CN3CCCC(C(=O)c4cccnc4)C3)cc2C1 (centres undefined),x,x,x,n,x
CC(=O)Nc1c(Cl)cc(Cl)c2c1Cc1cc(Cl)ccc1-2,-48,n,n,n,n
CNC(=O)c1c(I)c(NC(=O)CCCCC(=O)Nc2c(I)c(C(=O)O)c(I)c(C(=O)NC)c2I)c(I)c(C(=O)O)c1I,x,x,n,x,x
Cc1cn2cc(CNC(=O)CN3Cc4ccccc4OC(c4ccccc4F)C3)nc2s1 (centres undefined),x,x,x,n,x
CCCCCCN1C=CC(=C/C=C(\C#N)C(=O)OCC)C=C1,n,n,n,12.6µM,n
Cc1ccc(N(CC(O)Cn2c3ccccc3c3ccccc32)S(C)(=O)=O)cc1 (centres undefined),n,n,n,n,n[11.5 µM]
Cc1ccc(OCC(=O)N2CCN(C(=O)CCC3CCCC3)CC2)cc1,-75.9,n,n,n,n
CCN(CC)CC(=O)Oc1ccc(NC(C)=O)cc1,x,x,n,x,x
Cc1ccc2c(c1)CN(CCC(=O)NCc1cc(C)n(C)n1)CC(C)O2 (centres undefined),x,x,x,n,x
O=C(Cn1cnc2ccccc2c1=O)Nc1ccccc1N1CCOCC1,-75,n,n,n,n
CCC1C2CN(C(C)=O)CC=C2C(C#N)=C(N)C1(C#N)C#N (centres undefined),n,n,n,n,n
COc1cccc(C(=O)c2ncc(C(F)(F)F)cc2Cl)c1,n,n,n,n,n
OC1(c2ccc3c(c2)CN(Cc2ccccn2)CCO3)CCN(c2ccccc2F)CC1,x,x,x,n,x
CCCc1ccc(OCC(=O)N2CCN(C(=O)COc3ccc(CCC)cc3OC)CC2)c(OC)c1,x,x,n,x,x
CCOc1ccc2[nH]c3c(NCCN(CC)CC)ncnc3c2c1,n,n,n,n,n
N#C/C(=C/c1ccc(N2CCCCCC2)o1)c1ccc(Cl)cc1,n,n,n,7.9µM,n
SMILES,CCT modulator,GLS inh,PI4K2A inh,PINK1 modulator,PGK inhibitor
CCn1c(-c2ccccc2F)nc2cc(NC(C)=O)cc(C(=O)NCC3CCOCC3)c21,x,x,x,n,x
CCNc1ncc2nc(CCc3ccccc3)c(=O)n(Cc3ccc(F)cc3)c2n1,x,x,x,45µM,x
C(=N\Nc1nc(-c2ccccc2)cs1)/c1cccnc1,n,n,n,n,n
N#Cc1c(-c2ccc(Cl)cc2)n(O)c2ccccc12,n,n,n,35µM,n
O=C(CSc1nc(NS(=O)(=O)c2ccccc2)cc(=O)[nH]1)Nc1ccc(Cl)cc1,n,n,n,n,u
O=C(NCc1ccccn1)c1cnn(-c2ncc3c(n2)-c2ccccc2CC3)c1C1CC1,x,x,x,n,x
CC(C)N1CC=C2C(C#N)=C(N)C(C#N)(C#N)C(c3ccccc3)C2C1 (centres undefined),n,n,n,7.9µM,n
O=C(NCCc1nnc2n1CCN(Cc1ccsc1)CC2)c1ccc(F)cc1,x,x,x,n,x
C/C(=C(\CCO)SS/C(CCO)=C(\C)N(C=O)Cc1cnc(C)nc1N)N(C=O)Cc1cnc(C)nc1N,x,x,n,x,x
Cc1ncc2c(c1CNC(=O)c1cncs1)CCN(C(=O)c1cccc(-c3cccc(F)c3)c1)C2,x,x,x,n,x
CNc1c(NS(=O)(=O)c2ccc(OC)c(Cl)c2)c(=O)oc2ccccc12,-63.5,n,n,n,n
Cc1cc(C)c(S(=O)(=O)c2c(C)cccc2C)c(Cl)n1,n,11µM,n,n,n

# From PubChem BioAssay
